From article PMC4336329 (PLoS ONE, 2015)
The whole screen tested about 310,000 compounds, of which about 14,000 (4.5%) showed an effect of 50% or more. The effect is printed as a negative number. Only a selection was taken, and strong results are over-represented in it overall.

target: human ether-à-go-go-related gene (hERG) potassium channel (human, UniProt Q12809); assay: primary screen, population patch clamp on CHO cells stably expressing hERG; higher = less effect of the substance
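Also: peak tail current of the secondary pulse compared with the same well before compound.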

Chain of human ether-à-go-go-related gene (hERG) potassium channel (Q12809 whole entry, looked up): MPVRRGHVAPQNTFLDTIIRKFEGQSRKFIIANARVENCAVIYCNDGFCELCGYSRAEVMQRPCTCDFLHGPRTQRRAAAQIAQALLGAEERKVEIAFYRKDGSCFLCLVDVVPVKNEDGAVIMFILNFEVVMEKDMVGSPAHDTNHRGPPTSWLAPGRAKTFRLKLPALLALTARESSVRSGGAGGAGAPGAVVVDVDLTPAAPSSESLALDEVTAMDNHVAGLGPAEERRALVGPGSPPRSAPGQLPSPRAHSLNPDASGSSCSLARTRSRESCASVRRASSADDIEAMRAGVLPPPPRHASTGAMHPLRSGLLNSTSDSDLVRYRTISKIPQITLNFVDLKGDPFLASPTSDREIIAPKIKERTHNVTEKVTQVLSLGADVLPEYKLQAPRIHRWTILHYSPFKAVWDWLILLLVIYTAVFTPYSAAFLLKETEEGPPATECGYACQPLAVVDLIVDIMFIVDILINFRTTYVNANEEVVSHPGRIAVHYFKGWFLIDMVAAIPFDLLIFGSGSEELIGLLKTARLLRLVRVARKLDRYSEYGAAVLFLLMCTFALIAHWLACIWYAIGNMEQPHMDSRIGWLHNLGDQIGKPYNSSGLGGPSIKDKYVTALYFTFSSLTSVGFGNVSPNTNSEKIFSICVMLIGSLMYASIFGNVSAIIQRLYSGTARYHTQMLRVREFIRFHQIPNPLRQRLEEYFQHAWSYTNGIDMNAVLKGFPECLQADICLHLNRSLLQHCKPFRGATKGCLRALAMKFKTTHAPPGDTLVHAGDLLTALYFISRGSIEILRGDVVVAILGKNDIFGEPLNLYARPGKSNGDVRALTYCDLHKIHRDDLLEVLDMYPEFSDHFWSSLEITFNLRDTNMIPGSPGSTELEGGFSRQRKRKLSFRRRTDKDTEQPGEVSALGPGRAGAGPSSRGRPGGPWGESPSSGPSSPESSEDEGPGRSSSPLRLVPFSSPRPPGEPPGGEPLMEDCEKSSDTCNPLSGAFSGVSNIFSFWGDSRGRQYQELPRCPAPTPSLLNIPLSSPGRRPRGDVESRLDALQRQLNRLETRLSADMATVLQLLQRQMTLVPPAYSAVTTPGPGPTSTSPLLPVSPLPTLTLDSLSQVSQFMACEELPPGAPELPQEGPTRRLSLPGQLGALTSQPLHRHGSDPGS

Compound	hERG current change (%, negative = inhibition) at 10uM
CN(C/C=C/c1ccccc1[N+](=O)[O-])Cc1ccccc1	-46%
CCC(C)c1ccc(OCC(=O)O)cc1 (stereo not shown)	11.5%
C=C1CCN([C@@H](C)C(=O)NCc2ccc(OC)cc2)S(=O)(=O)c2ccccc21	-6.66%
O=C(c1ccc(COc2ccc(Cl)cc2)o1)N1CCN(Cc2ccc3c(c2)OCO3)CC1	-12.7%
CCOC(=O)c1c(C)[nH]c(C(=O)OCc2ccc(F)cc2)c1C	-0.855%
CCCCCNc1nc(N2CCCC2)c2c(c1C#N)CCN(C)C2	-72.8%
Cc1ccc(C)c(CN2C(=O)CSc3ccc(C(=O)NCCN4CCOCC4)cc32)c1	14.6%
C=CCn1c(=O)c2c(nc3n2CCN3c2cccc(Cl)c2C)n(C)c1=O	-15%
CCCOP(=O)(OCCC)c1nc(-c2ccccc2)oc1NCc1ccccc1	6.49%
COc1ccc(C(=S)N2CCN(C)CC2)cc1Br	-9.51%
CSc1ncccc1C(=O)Nc1ccc(S(=O)(=O)N2CCCC2)cc1	-16.6%
Cc1ccc(C2(C)NC(=O)N(CC(=O)N3CCN(S(=O)(=O)c4cccc(F)c4)CC3)C2=O)cc1 (stereo not shown)	-65.7%
CC(C)C[C@@H](C(=O)N[C@@H](C(=O)O)c1ccccc1)N1C(=O)N2CCc3c([nH]c4ccccc34)[C@@]2(C)C1=O	-6.67%
COc1ccc(Cl)cc1C(=O)NCCCN1CCOCC1	9.16%
CCOc1ccc2nc(NC(=O)CSc3nnc(-c4ccncc4)n3CC3CCCO3)sc2c1 (stereo not shown)	3.71%
CCOC(=O)N1CCN(Cc2nc3cc([N+](=O)[O-])ccc3n2CC)CC1	-51.9%
CC(C)CC(C(=O)NC1CCCC1)N(Cc1ccc2c(c1)OCO2)C(=O)c1snc(C(N)=O)c1N (stereo not shown)	-20.4%
O=C(Nc1cccnc1)c1ccc([N+](=O)[O-])s1	-20.1%
O=C(NCCN1C(=O)S/C(=C\c2ccccc2F)C1=O)C1CCN(S(=O)(=O)c2cccs2)CC1	-57.2%
CN(C)c1cc[n+](CC(O)C[n+]2ccc(N(C)C)cc2)cc1.[O-][Cl+3]([O-])([O-])[O-]	15.9%
CN(C)c1ccc(NC(=O)c2ccc(COc3cccc(Cl)c3)o2)cc1	0.95%
O=C(N/C(=C\c1ccccc1)C(=O)N1CCOCC1)c1ccco1	17.1%
CCCSc1cc(N2CCN(C)CC2)nc(-c2ccc(OC)cc2)n1.Cl	-29.2%
CC(C)Cn1c(N)c(C(=O)COC(=O)c2ccc(O)cc2O)c(=O)n(C)c1=O	8.34%
C=CCc1cc(Cl)ccc1OCCOCCN(C)C.O=C(O)C(=O)O	-51.5%

Compound	hERG current change (%, negative = inhibition) at 10uM
CCCCS(=O)(=O)Nc1ccc(Cc2ccncc2)cc1	-50.2%
COc1ccc(CC(=O)Nc2c3c(nn2-c2cccc(Cl)c2)CS(=O)(=O)C3)cc1	-51.7%
CN(C(=O)Nc1ccccc1)C1CCCCC1	10.2%
O=C(/C=C/c1ccc(Cl)cc1)NCCCN1CCOCC1	-71%
O=C(OCC(=O)N1CCCc2ccccc21)c1cc(Br)ccc1O	12.4%
Nc1nc(-c2ccccc2)c(-c2ccccc2)s1	-2.18%
Br.Cc1ccc(C2=CSC3=NCCN23)c(C)c1	-26.8%
Cc1ncc([N+](=O)[O-])n1CC(=O)NCc1ccccc1	16%
CN(C)CCCNS(=O)(=O)c1cc(Cl)c(Cl)cc1Cl	-27.8%
N/C(CS(=O)(=O)c1ccc(F)cc1)=N\O	11.8%
COc1ccccc1NC(=O)c1ccc(N2CC3CC(C2)c2cccc(=O)n2C3)c(NC(=O)c2cccnc2)c1 (stereo not shown)	6.33%
COc1ccc(NC(=O)N(CCO)Cc2cc3c(C)cc(C)cc3[nH]c2=O)cc1	-15.3%
O=C(CCC(=O)c1cccs1)OCC(=O)N1CCN(C(=O)c2ccco2)CC1	-2.34%
CC(=O)c1ccc(NC(=O)N2CCCC(C(=O)c3ccc4c(c3)OCO4)C2)cc1 (stereo not shown)	-16.4%
O=C(COc1cc2oc(=O)c3c(c2cc1Cl)CCC3)NCC1CCC(C(=O)O)CC1 (stereo not shown)	5.36%
c1ccc(CSc2nnc3ccc(-c4ccncc4)nn23)nc1	7.44%
N=c1c(C(=O)NCC2CCCO2)cc2c(=O)n3ccccc3nc2n1Cc1ccc(F)cc1 (stereo not shown)	-80%
Cc1ccc(CN2CCSc3ccc(C(=O)NCc4cccnc4)cc32)cc1	-2.7%
COc1ccc(N2CCN(C(=O)COC(=O)Cc3ccc(F)cc3)CC2)cc1	-20%
COc1ccc(/C=N/c2nc3ccccc3n2CCN2CCCCC2)cc1OC	-14.3%
COc1ccc(C(=O)Nc2ccccc2N2CCN(C(=O)C(C)C)CC2)cc1Cl	-30.9%
O=C(Cc1ccc(Cl)cc1)Nc1ccccc1N1CCN(C(=O)c2ccccc2)CC1	-72.1%
CC(C)n1cnc2cc(NCc3ccccc3O)ccc21	3.94%
CCN(CC)CCNC(=O)CNC(=S)N(CCCN1CCOCC1)Cc1cccs1	15.7%
Cn1c(-c2ccc3c(c2)OCO3)cnc1NCc1cccc(O)c1.O=C(O)C(=O)O	-23.1%

Compound	hERG current change (%, negative = inhibition) at 10uM
CS(=O)(=O)NCc1nnc2n1-c1ccc(Cl)cc1C(c1ccccc1)=NC2	6.2%
O=C(Nc1ccc(-c2n[nH]c(=S)o2)cc1)c1ccccc1	15.6%
O=C(NC1CCCC1)c1ccc(CS(=O)(=O)Cc2ccccc2F)o1	-7.89%
COc1cccc(CN(C)CC(=O)NNC(=O)c2ccc(Cl)cc2)c1	-12.5%
CCOc1cc(CN2CCN(C(=O)Cc3ccccc3)CC2)ccc1OC.O=C(O)C(=O)O	-37.6%
OCc1nc2ccccc2n1CCCOc1ccc(Br)cc1	-36.8%
Cn1cc([C@@H]2C[C@H]3CN(Cc4cccc(Cl)c4)C(=O)[C@]34CCCN24)c(-c2ccccc2)n1	-63.3%
CC(C)OC(=O)CC(=O)CSc1nc2c(c(-c3cccs3)c1C#N)CCC2	-8.89%
O=C(NCCC1CCCCN1S(=O)(=O)c1ccc(F)cc1)C(=O)NCc1ccccn1 (stereo not shown)	-11.9%
CC(C)Cc1ccc([C@H](C)C(=O)O)cc1	7.11%
O=[N+]([O-])c1cc(C(F)(F)F)ccc1NC1CCN(Cc2ccccc2)CC1	-68%
O=C(O)CC(c1ccc(Cl)cc1)N1C(=O)CCC1=O (stereo not shown)	-7.96%
Cc1ccnc(NC(=O)Nc2cccc(F)c2)c1	-4.23%
CCOc1ccc(Nc2cc(C)nc(N3CCOCC3)n2)cc1	0.875%
O=C1NC2(CCc3ccccc3C2)C(=O)N1CCOc1cccc(Cl)c1 (stereo not shown)	-51.1%
O=C(COC(=O)c1ccc([N+](=O)[O-])o1)Nc1cccc(S(=O)(=O)N2CCCCC2)c1	-56.6%
COc1ccccc1-c1cc(C(=O)Nc2cc(C)nn2-c2ccccc2)no1	17%
CC1CCCC(N2CCN(C(=O)c3ccc([N+](=O)[O-])cc3)CC2)C1.O=C(O)C(=O)O (stereo not shown)	-71.9%
O=S(=O)(c1ccccc1)c1nc(-c2ccccc2)oc1N1CCCC1	8.44%
CCN1C(=O)c2ccccc2Sc2ccc(C(=O)NCCCN3CCOCC3)cc21	-17.8%
Cc1[nH]nc2c1C1(CCN(Cc3ccccc3)CC1)C(C#N)=C(N)O2	-42%
Cc1ccc(C)c(NC(=O)CSc2nc(=O)n(CCN3CCOCC3)c3c2CCCC3)c1	-24.2%
CN(CC(=O)N1CCCc2c1c(=O)oc1ccc(O)cc21)Cc1ccccc1	-67.4%
O=S(=O)(Cc1ccccc1)Nc1cccc(F)c1	15.2%
CC1CCN(C(=S)c2cn(Cc3ccc(F)cc3)c3ccccc23)CC1	-1.82%

Compound	hERG current change (%, negative = inhibition) at 10uM
COc1ccc(Br)cc1CNCC1CCCO1 (stereo not shown)	5.7%
COc1cnc(-c2ccccc2)nc1Oc1ccccc1C	-4.2%
Cc1nc(N2CCN(c3ccccn3)CC2)c2c(C)c(C(=O)Nc3ccc(F)cc3F)sc2n1	-57.9%
COCCCNC(=O)CCC(=O)Nc1ccc2nc(N3CCOCC3)cc(C)c2c1	4%
COc1ccc(C(=O)COC(=O)c2cc(C)no2)c(OC)c1	12%
COc1ccc(C(=O)NC2CCN(CC(=O)Nc3cccc(OC)c3)CC2)cc1	-25.4%
COc1ccc(C[C@@H]2CN3C(=NC[C@@H]3C)N2C[C@H](C)NC(=O)c2ccc(C)c(Br)c2)cc1	-74.8%
Cc1cc(Br)ccc1SCC(=O)OCC(=O)N1CCN(C(=O)c2ccco2)CC1	-66.8%
COc1ccc(N(C)S(=O)(=O)c2cccc(C(=O)Nc3nc(C)c(C(C)=O)s3)c2)cc1	7.14%
Cc1noc(C)c1CSc1nnc(-c2ccccc2)n1Cc1ccco1	-21.9%
COc1ccccc1C(O)(C(=O)NN(C)c1ccccc1)c1ccccc1OC	9.03%
CN1CCN(CC(=O)Nc2ccccc2[N+](=O)[O-])CC1	-13.2%
CCOC(=O)c1ccc(NC(=O)COc2ccccc2CNCCc2ccccc2)cc1.Cl	-79.3%
COc1ccccc1C(=O)Nn1c(-c2cccs2)nc2ccccc2c1=O	-2.66%
CCOc1ccc(/C(O)=C2/C(=O)C(=O)N(CCN(CC)CC)C2c2ccco2)cc1 (stereo not shown)	-10%
CCOc1cc(C(=O)NCc2ccc(F)cc2)ccc1OCC(=O)N1CCCCC1	-37.5%
COc1ccc(NC(=O)NNC(=O)C(C)Oc2ccc3ccccc3c2)cc1OC (stereo not shown)	-16.2%
O=C(CCc1ccc(S(=O)(=O)NCCc2ccccc2)cc1)N1CCN(Cc2ccc3c(c2)OCO3)CC1	-48.5%
Fc1cnc(Cl)nc1N1CCN(c2ccccc2)CC1	-17.4%
CC1=CC(C)C2(COC(=O)Nc3ccccc3)COC(C)C1C2C (stereo not shown)	-3.03%
Cc1ccccc1-n1nc(C)c2c(C(=O)NN)cc(-c3ccncc3)nc21	38.5%
CCn1ncc(Br)c1C(=O)Nc1cc(C(=O)OC)ccc1C(=O)OC	-3.95%
